Test results: PubChem BioAssay AID1347417 (National Center for Advancing Translational Sciences (NCATS), 2020)
The campaign covered roughly 120,000 compounds. About 5,300 (4.4%) were called active. Another 22% or so got no clear call; they are omitted. Only a selection was taken, and actives are over-represented in it overall. Unmarked numbers belong to inactive results. Calls follow the shape of the dose curve; as a rule, active = well fitted inhibition curve with a large enough effect; inconclusive = small, poorly fitted or top-dose-only effect; inactive = no such curve, though single readings can be large or run the other way.

test: qHTS Primary assay for Inhibitors of Plasmodium falciparum Dd2 growth in vitro; also: nearly all actives have a fitted effect of over 65% in size;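 as to activity, negative = inhibition: plate controls were DMSO vehicle for no effect and reference drug for full effect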; conditions: P. falciparum Dd2 growth, SYBR Green, 72 h; series mostly up to 28.9 µM; activity, negative = inhibition: at the top concentration
How it was run: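 Readout: SYBR Green fluorescence, 485 nm excitation, 535 nm emission, after ~16 h lysis at 37C. Before that, Dd2-infected red cells (2.5% hematocrit) grew 72 h with compound, 29 uM top final concentration.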
Potency is read from the fitted curve at half-maximal effect.

SMILES | activity, negative = inhibition | Potency | outcome
Cc1ccccc1C(=O)NCc1cccnc1Oc1cccc(C(F)(F)F)c1 | – | – | inactive
COc1cccc(S(=O)(=O)N2CCCN(C(=O)C3CC3)c3ccccc32)c1 | -17.6% | – | –
CCN(CC)CCNC(=O)CN1N=C(c2ccc(OC)cc2)CCC1=O | 11% | – | –
Cc1c(Cl)cccc1NC(=O)C1CCCN(c2ncnc3onc(C)c23)C1 (centres undefined) | -4.54% | – | –
COc1ccccc1N1CCN(c2ncnc3onc(-c4ccc(F)cc4)c23)CC1 | -11.9% | – | –
COc1ccc(-c2cc3nc4c(c(=O)n3[nH]2)CN(C(=O)c2ccc(C)nc2)CC4)cc1 | -16.8% [at 5.79 µM] | – | –
O=C(c1cccc(F)c1)N1CCOC[C@H](Oc2ccc(C(F)(F)F)cc2)C1 | – | – | inactive [at 44.1 µM]
CC(=O)N1CCC(NC[C@@H]2C=C(C)[C@H](Cc3nc4ccccc4n3C)C[C@H]2C(C)C)CC1 | – | 4.47 µM (active) | –
Cc1noc([C@@H]2CN(Cc3ccc(C)o3)C[C@H]2CO)n1 | -25.5% | – | –
CCOc1cc(=O)n2c(c1C(=O)Nc1cc(Cl)ccc1F)CCCC2 | 23.8% | – | –
O=C(NCCc1cn[nH]c1)[C@H]1CCC[C@@H](O)C1 | 2.37% | – | –
N#Cc1cccc(C(=O)NC2CCN(c3cc(-c4ccc(Cl)cc4)[nH]n3)C2)c1 (centres undefined) | -18.8% | – | –
CCC(=O)N1N=C(c2ccc(OC)cc2)CC1c1cn(-c2ccccc2)nc1-c1cccs1 (centres undefined) | – | 11.2 µM (active) | –
Cc1c(CNC(=O)c2ccc3c(c2)[nH]c(=O)n3C2CCC(O)CC2)cnn1C (centres undefined) | -14.8% | – | –
COc1ccc(-c2nc(S(=O)(=O)c3ccccc3)c(N3CCCCC3)o2)cc1 | 10% | – | –
CC(=O)N(C1CC1)C1CCOC2(CCN(C(=O)C3(c4ccccc4)CC3)CC2)C1 (centres undefined) | – | – | inactive; activator; fitted 4.4668 uM
CCOC(=O)c1ccc(N2C(=O)c3[nH]nc(-c4ccccc4)c3C2c2ccc(C(C)C)cc2)cc1 (centres undefined) | – | 7.94 µM (active) | –
COC(=O)c1ccccc1NC(=O)c1ccc(COc2ccccc2Cl)o1 | 29.8% | – | –
COCCOCC(=O)N1CCC2(CC1)NCCc1c2[nH]c2ccccc12 | -26.8% | – | –
Cc1ccccc1CNC(=O)c1ccc(NC(=O)N2CCCCc3ccccc32)cc1 | 48% | – | –
O=C(NCc1ccco1)N1CC2CC(C1)[C@H]1CCCC(=O)N1C2 (some centres undefined) | -10.7% | – | –
O=C(N[C@@H]1CCC[C@@H]1C(=O)N1CCN(c2ccccc2F)CC1)c1ccncc1 | -23.6% | – | –
COc1ccc(-c2noc(CC3CCN(C(=O)Cc4ccc(C)cc4)CC3)n2)cc1 | -16% | – | –
COC(=O)C1=C(C)N=C2SC=C(CC(=O)NCc3ccccc3F)N2C1c1ccccc1Cl (centres undefined) | – | 11.2 µM (active) | –

SMILES | activity, negative = inhibition | Potency | outcome
COc1ccccc1-n1cc(C(=O)N2CCc3c(Cl)cccc3C2)cn1 | -17.5% | – | –
CC(C)c1ccc(N2C(=O)N[C@@H]3CCN(C(=O)c4ccc(C(C)(C)C)cc4)[C@@H]3C2=O)cc1 | -1.05% [at 44.1 µM] | – | –
COc1ccc(S(=O)(=O)c2c(Nc3ccc(C)cc3)sc(C(=O)c3ccc(C)cc3)c2N)cc1 | – | 10 µM (active) | –
CN1CCN(Cc2ccc(Nc3ncc(-c4cccnc4)c4c3OCC4)cc2)CC1 | – | 10 µM (active) | –
Cc1ccc(C(=O)CC2(O)C(=O)N(CCc3ccccc3)c3ccc(Br)cc32)cc1 (centres undefined) | – | 10 µM (active) | –
O=C1NCCOCCCN(C(=O)NCCc2ccccc2)[C@H]2CCC[C@@H]12 | 17.8% | – | –
CC(C)(C)C(=O)N1CCC(c2nn(-c3ccc(F)cc3)c(=O)[nH]2)CC1 | – | – | inactive [at 44.1 µM]
O=C(CC1COCCN1)NCCc1nc(-c2ccccn2)no1 (centres undefined) | 2.23% | – | –
Cn1cc(-c2ccccc2)cc1C(=O)NCc1ccc(N2CCOCC2)cc1 | – | inactive | –
CCCNC(=O)c1ccc2c(c1)ncn2-c1ccc(C)cc1C | – | 11.2 µM (active) | –
Clc1ccc(CN2CCC3(CC2)CC(c2ccccc2)=NO3)cc1 | -16.7% | – | –
Cc1ccc(NC(=O)CN2c3ccccc3S(=O)(=O)c3ccccc32)cc1F | – | – | inactive
O=C1NCCCCCN(Cc2cccnc2)[C@@H]2CN(C(=O)C3CCCCC3)CC[C@@H]12 | 6.03% | – | –
C=CCN(C)C(=O)[C@@H](C)C1CC[C@@]2(C)Cc3sc(Nc4c(Cl)cccc4Cl)nc3[C@@H](C)[C@@H]2[C@H]1O (some centres undefined) | -6.82% | – | –
Cc1nn(CC(=O)O)c(=O)c2nc(C(C)C)sc12 | 37% | – | –
CCOC(=O)c1c(C)[nH]c(C)c1S(=O)(=O)N1CCC(C(=O)Nc2ccc(C)c(Cl)c2)CC1 | 6.26% | – | –
COCC1CN(C(C)=O)CC12CCN(Cc1cccc(C#N)c1)CC2 (centres undefined) | 9.9% | – | –
O=C(N1CCCCCC1CN1CCOCC1)C1(c2ccccc2)CC1 (centres undefined) | – | 10 µM (active) | –
CCc1nc2ccc(C(=O)N3CCN(c4cccc(Cl)c4)CC3)cc2nc1CC | -17.5% | – | –
Cc1ccccc1NC(=O)CCOc1ccccc1 | – | – | inactive
Cc1ccc(NC(=O)N2CCC(OC3CCN(S(C)(=O)=O)CC3)CC2)cc1F | – | 0.447 µM (active) | –
O=C1OCC2(CCN(Cc3ccc(F)c(Cl)c3)C2)N1Cc1ccccn1 (centres undefined) | – | – | inactive [at 44.1 µM]
CCOC(=O)c1ccc(NC(=O)C2CC(=O)N(c3ccc(C(C)C)cc3)C2)cc1 (centres undefined) | – | – | inactive
O=C(NCc1ccco1)[C@@H]1Cc2nc[nH]c2CN1CCCc1ccccc1 | – | 7.94 µM (active) | –

SMILES | activity, negative = inhibition | Potency | outcome
N#Cc1ccc(C(=O)N[C@@H](Cc2ccccc2)C(=O)N2CCCOCCNC(=O)CC2)cc1 | -20.6% | – | –
O=C(Cc1ccc(Oc2ccccc2)cc1)N1CC(COc2ccccc2)C2(C1)CN(C(=O)c1cn[nH]c1)C2 (centres undefined) | -2.51% | – | –
O=c1n(CC2CC2)nc2n1CCC(NS(=O)(=O)Cc1ccccc1)CC2 (centres undefined) | 5.73% | – | –
Cc1ccc(C(=O)N2CCC(CCC(=O)NC3CCCCC3)CC2)cc1 | -9.5% | – | –
Cc1cnn(CCC(=O)N2CC(F)(F)C[C@H]2c2nnc(C)o2)c1 | 32.9% | – | –
COc1ccc(-c2nc(C(C)C)nc3c2CCN(C(=O)Cc2ccccn2)CC3)cc1 | -16.1% | – | –
C[C@@H](NC(=O)COc1ccccc1)c1c(-c2ccc(F)cc2)noc1C(=O)O | -15.6% [at 44.1 µM] | – | –
O=C([C@@H]1C[C@H](Oc2ccccc2)CN1C(=O)NC1CCCCC1)N1CCCC1 | -1.4% | – | –
Cc1nc([C@@H]2CN(C(=O)CCCc3nc4ccccc4s3)C[C@H]2C(N)=O)n[nH]1 | -8.7% | – | –
Cn1cc(-c2ccccc2Oc2ccccc2)c2nc(CN3CCNC(=O)C3)cn2c1=O | – | – | inactive [at 44.1 µM]
CN(C)c1ccc2ncc(Nc3ccccc3F)n2n1 | -14.7% [at 44.1 µM] | – | –
O=C(NCC1CC1)C1CCCN(C2CCN(Cc3ccncc3)CC2)C1 (centres undefined) | -7.77% | – | –
COCCN1C(=O)c2cccn2CC1CNS(=O)(=O)c1c(C)noc1C (centres undefined) | -0.664% | – | –
CCOc1ccc(OCC)c(Nc2nc3ccccc3n3nnnc23)c1 | – | – | inactive
CCOc1ccccc1NC(=O)Cn1c(=O)n(Cc2ccccc2)c(=O)c2c(C)c(C(=O)N(C)C)sc21 | – | 3.16 µM (active) | –
O=C(NCc1cccnc1)c1nc(-c2ccc(Cl)nc2)c2cnccn12 | – | – | inactive
COc1ccc(-c2ccc3ncc(Nc4ccc(C(F)(F)F)cc4)n3n2)cn1 | – | – | inactive [at 44.1 µM]
COc1ccc(-c2noc(-c3cccn3CC(=O)Nc3ccccc3)n2)cc1F | – | 1.58 µM (active) | –
O=C(O)c1c(CNCc2cccc(F)c2)c2ccccc2n1Cc1ccccc1 | -17% | – | –
CC(=O)NC[C@@H]1C=C(C)[C@H](CC(=O)N2CCCC2)C[C@H]1C(C)C | – | – | inactive [at 44.1 µM]
COCc1nnc(NC(=O)C2c3ccccc3C(=O)N(C3CCCC3)C23CCCC3)s1 (centres undefined) | – | 7.94 µM (active) | –
O=C(c1cc(F)ccc1F)N1CCCCCC1c1nnc(-c2ccccc2)o1 (centres undefined) | – | – | inactive
CCOCCN1C(=O)COC[C@@H]1[C@H](O)c1ccc(NC(=O)c2cnccn2)cc1 | – | – | inactive
CC(C)(C)C(=O)Cn1ccn2nc3c(c2c1=O)CCCC3 | -23.6% | – | –

SMILES | activity, negative = inhibition | Potency | outcome
COc1ccccc1C(=O)N1CCCC(n2cc(-c3nc(-c4ccccc4)no3)nn2)C1 (centres undefined) | -20.6% | – | –
COc1ccc(C(=O)Nc2ccc3nc(N4CCCCC4)cc(C)c3c2)cc1OC | – | 3.16 µM (active) | –
C=C(C)CN(CC)C(=O)c1c(C)oc2c1CN(Cc1cccc(F)c1)CC2 | – | 8.91 µM (active) | –
CC(C)c1noc(-c2cn(C3CCN(C(=O)COc4ccccc4)C3)nn2)n1 (centres undefined) | -11.6% | – | –
COc1ccc(Cl)cc1NC(=O)CSc1nc2ccccc2c2nc(-c3ccccc3)nn12 | 107% | – | –
COc1cccc(CCC(=O)N2CCCC2c2nc(C3CCOCC3)no2)c1 (centres undefined) | -2.39% | – | –
COc1ccc(CN2CCC3(Cc4ccccc4CNC3=O)C2)cc1OC (centres undefined) | -18.3% | – | –
CN1CC2(CCN(C(=O)c3n[nH]c(=O)c4ccccc34)CC2)CC1C(=O)N1CCOCC1 (centres undefined) | – | – | inactive
O=C(NCc1ccc(Cl)nc1)c1cnn2c1CN([S+](=O)([O-])c1cccc(C(F)(F)F)c1)CC2 | – | – | inactive
O=C(c1ccc(F)cc1)N1CCC2(CN[S+](=O)([O-])c3ccccc3N2)C1 (centres undefined) | – | – | inactive
CCOC(=O)c1scc(-c2ccc(C)cc2)c1S(=O)(=O)Nc1cc(C)ccc1C | – | – | inactive
CCC(CC)C(=O)N[C@H]1C[C@@H](Cc2cc(COc3ccccc3)on2)C1(C)C | – | – | inactive [at 44.1 µM]
CN1C(=O)CS(=O)C12CCN(S(=O)(=O)c1ccc(F)cc1)CC2 (centres undefined) | 1.13% | – | –
CC1CCCN(Cc2c(O)ccc3c(=O)c(Oc4ccc(C(C)(C)C)cc4)c(C(F)(F)F)oc23)C1 (centres undefined) | – | 0.316 µM (active) | –
Cc1ccc(NC(=O)N2CCc3[nH]c4ccc(F)cc4c3C2)cc1C | -6.52% | – | –
CNC(=O)[C@@H]1CN(C(=O)Cc2cccnc2)C[C@H]1COC | 22.4% | – | –
COc1cc2nc(SCC(=O)Nc3ccccc3F)n3nc(-c4ccccc4)nc3c2cc1OC | -5.43% | – | –
COC(=O)c1scc(-c2ccccc2)c1S(=O)(=O)Nc1ccccc1 | 13.8% | – | –
O=C(NC1CCCC1)N1CCC(c2noc(-c3ccccc3)n2)C1 (centres undefined) | 13.8% [at 5.79 µM] | – | –
COc1ccc(NC(=O)c2ccc3c(c2)N(S(C)(=O)=O)CC3)cc1OC | – | – | inactive
CC(C)c1nccn1CCCNc1nc(-c2ccncc2)nc2c1cnn2C | – | 12.6 µM (active) | –
CCc1ccc(Nc2nn3c(=O)c4cc5c(cc4nc3s2)OCO5)cc1 | – | – | inactive
